# Measured values from PubChem BioAssay (NCI).
# This is part of a sample that, as a whole, favours compounds with a hit. Of some 83,000 tested, about 20% had one in any assay.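 Results are percent growth after 48 hours of single-concentration exposure. 100 means growth as in untreated cells, lower positive values show inhibition; negative values down to -100 show cell death.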 Unmarked numbers belong to inactive results. The source made the active and inactive calls. How the source made its calls: active means growth percent below 10; inactive means the rest.
# Experiments:
# Assay in all cases: NCI-60 one-dose screen, 48 h (100 = growth as untreated, 0 = no growth, -100 = all killed)
# Conditions in all cases: 10 µM unless noted
# NCI-H23 lung = tested on: NCI-H23 lung
# NCI-H226 lung = tested on: NCI-H226 lung
# NCI-H322M lung = tested on: NCI-H322M lung
# HOP-62 NSCLC = tested on: HOP-62 NSCLC
# NCI-H460 lung = tested on: NCI-H460 lung
# HOP-92 NSCLC = tested on: HOP-92 NSCLC
# A549/ATCC NSCLC = tested on: A549/ATCC NSCLC
# 786-0 renal = tested on: 786-0 renal
# COLO 205 colon = tested on: COLO 205 colon
SMILES,growth (NCI-H23 lung),growth (NCI-H226 lung),growth (NCI-H322M lung),growth (HOP-62 NSCLC),growth (NCI-H460 lung),growth (HOP-92 NSCLC),growth (A549/ATCC NSCLC),growth (786-0 renal),growth (COLO 205 colon)
O=c1ccn(C2CC=C(CO)O2)c(=O)[nH]1 (stereo unspecified),91.9%,95.7%,95.9%,102%,124%,38.1%,106%,93.4%,106%
CCOc1cc(/C=C/C(=O)CC(=O)/C=C/c2ccc(OC(=O)CNCCN(CC)CC)c(OCC)c2)ccc1OC(=O)CNCCN(CC)CC,-35.6% (active),-41.3% (active),-0.873% (active),-32.1% (active),-27.3% (active),-3.28% (active),12.4%,-91.6% (active),-51.3% (active)
COc1ccc2c(c1)CC[C@@H]1[C@@H]2CC[C@]2(C)[C@@H](O)C(=O)C[C@@H]12,102%,114%,91.3%,103%,102%,116%,99.6%,106%,102%
COc1cc(/C=C/C(=O)CC(=O)/C=C/c2ccc(OC(=O)C3C4CC5CC(C4)CC3C5)c(OC)c2)ccc1OC(=O)C1C2CC3CC(C2)CC1C3 (stereo unspecified),104%,123%,92.9%,99.1%,120%,65.5%,102%,104%,110%
Clc1ccc(C2=NN(c3ccc(Cl)cc3)C(c3cccc(Nc4ccnc5cc(Cl)ccc45)c3)C2)cc1 (stereo unspecified),85.2%,88%,87.7%,69.4%,93.1%,88%,70.9%,85.3%,72.8%
C/C(=C\CCc1ccoc1)CC/C=C(\C)CCCN1CCSCC1,64.6%,80%,7.95% (active),97.5%,10.1%,73.3%,28.4%,91.6%,51.1%
COc1ccc2c(=O)c(OC)c(-c3cc(OC)c(OC)c(OC)c3)oc2c1,86.4%,91.3%,89.1%,82.8%,102%,46.5%,44.1%,67.8%,129%
C[C@H](C(=O)N[C@@H](Cc1ccc(-c2ccccc2)cc1)C(=O)NC1CC(C)(C)NC(C)(C)C1)c1ccc(-c2ccccc2)c(F)c1,-42% (active),-26.7% (active),-34% (active),-67.4% (active),-76.4% (active),-69.7% (active),-76.9% (active),-88.6% (active),-81.8% (active)
COc1ccc(/C=C2/SC(=Nc3c(C)nn(-c4ccccc4)c3N)NC2=O)cc1,38.3%,51.1%,39.1%,53%,17.7%,53.7%,32.4%,40.5%,43.7%
COc1ccc(N2CCN(CC(=O)N3CCN(c4nnc(-c5ccccc5)c(-c5ccccc5)n4)CC3)CC2)cc1,46.8%,46.2%,78.2%,64.7%,42.5%,39%,14.8%,27%,47.9%
O=C(Oc1ccccc1)C(Br)C(Br)c1ccccc1 (stereo unspecified),112%,107%,179%,107%,109%,81.6%,91.9%,98.3%,49.4%
CSc1nc(-c2ccc(O)cc2O)c2c(=O)[nH]c(Nc3ccc(S(=O)(=O)Nc4nc(C)cc(C)n4)cc3)nc2n1,105%,105%,108%,89.6%,111%,24.6%,112%,100%,112%
CCSCC1CC(O)(c2ccccc2)C(c2ccccc2)C(c2ccc(Cl)cc2)O1 (stereo unspecified),14.7%,-1.26% (active),18%,16.4%,-45.8% (active),-3.51% (active),-23.1% (active),3.26% (active),-100% (active)
O=CN1N=C(c2ccc(Cl)cc2)CC1c1cccc(Nc2ccnc3cc(Cl)ccc23)c1 (stereo unspecified),11.6%,24.4%,42.4%,8.16% (active),11.1%,21.5%,20.9%,20.5%,-26.9% (active)
NC(=O)c1cc(Cl)ccc1NC(=O)c1ccccc1-c1ccccc1,39.9%,57.7%,30%,39%,13.2%,67.7%,35.6%,26.6%,-14.1% (active)
COc1cc(/C=C/C(=O)CC(=O)/C=C/c2ccc(OC(=O)CCNC34CC5CC(CC(C5)C3)C4)c(OC)c2)ccc1OC(=O)CCNC12CC3CC(CC(C3)C1)C2,28.5%,39.8%,63.4%,66.9%,10.3%,18.5%,63.1%,16.7%,45.9%
O=C1C=CC(=O)N1c1ccccn1,102%,108%,110%,113%,106%,104%,96.9%,105%,112%
COc1cccc(N2CCN(CC(=O)N3CCN(c4nnc(-c5ccc(Cl)cc5)c(-c5ccc(Cl)cc5)n4)CC3)CC2)c1,82.9%,74.7%,71.9%,95.9%,70.8%,11.9%,-1.64% (active),79.4%,78.6%
Nc1nc(Nc2ccccc2SSc2ccccc2Nc2nc(N)nc(C(Cl)(Cl)Cl)n2)nc(C(Cl)(Cl)Cl)n1,54%,64.6%,75.3%,-34% (active),69.6%,131%,-42.5% (active),70%,114%
CCOC(=O)/C=C1/SC(=Nc2ccc(C#N)cc2)N(Cc2ccco2)C1=O,70.6%,70.3%,95.5%,60.3%,38.9%,37.2%,67.2%,34.6%,50.2%
COC(=O)C1(NC(=O)CNC(=O)OCc2ccccc2)CCCC1,106%,99.1%,113%,111%,111%,85.2%,95.3%,95.3%,125%
OCc1n(Cc2ccc3ccccc3c2)cc[n+]1Cc1ccc2ccccc2c1,67.7%,61.6%,78.9%,75%,53.1%,-2.81% (active),68.6%,80.1%,23.1%
ICCC(c1ccccc1)(c1ccccc1)c1ccccc1,65.6%,89.8%,86.4%,55.8%,69.5%,40.6%,59.8%,43.8%,-61.5% (active)
COc1ccc(C2=NN(C=O)C(c3cccc(Nc4ccnc5cc(Cl)ccc45)c3)C2)cc1 (stereo unspecified),23.5%,39.7%,45.8%,13.2%,14.3%,36.9%,30.2%,28.5%,0.0234% (active)
C/C(=C\CCc1ccoc1)CC/C=C(\C)CCCC1COC(=O)C1 (stereo unspecified),106%,104%,88.9%,96.9%,98.8%,88%,97%,101%,109%
C1=C(Cc2ccccc2)n2cnc3ncnc(c32)S1,61.3%,53.7%,73%,39.9%,83.8%,56.6%,87.3%,29.3%,82%
COc1cnc2c(c1)C(=O)c1c-2n(CCCN2CCNCC2)c(=O)c2cc(F)ccc12,-3.16% (active),-57.6% (active),13.7%,-8.55% (active),-58.4% (active),-7.94% (active),-70.4% (active),-94.3% (active),-10.5% (active)
COc1ccc(-c2nnc3c4[nH]cnc4ncn23)c(OC)c1,22.3%,43.5%,32.9%,25.8%,39.4%,52.9%,71.6%,21.3%,32.5%
COc1ccc(NC(=O)c2ccc(-c3ccccc3)cc2)c(C(N)=O)c1,94.5%,94.9%,91.6%,103%,100%,103%,94.1%,106%,110%
